Experimental data from ChEMBL document CHEMBL4513216, “Probing the Open Global Health Chemical Diversity Library for Multistage-Active Starting Points for Next-Generation Antimalarials” (ACS Infect Dis, 2020).
In all, about 69,000 compounds went through this assay and about 8,600 (12%) showed an effect of 50% or more. The full list was thinned out, with strong results kept by preference.

system: Plasmodium berghei; experiment: Screen against P. berghei liver stage (PbLuc), transformed with Luciferase, at 10uM; assay type: functional, HepG2; settings: tested at 10 uM

Row | Compound | INHIBITION [%]
1 | CN1CCC2(CC1)Cc1ccccc1CN(C(=O)CN)C2 | 29.2
2 | c1csc(NCc2n[nH]c3c2CCN(CC2CC2)C3)n1 | 41.2
3 | Cc1cnc(N)c(C(=O)C2CCN(C(=O)c3cnc(C)nc3C)CC2)c1 | -2.11
4 | COCCNC(=O)C(C)n1nc(-c2ccco2)cc(N)c1=O (stereo not given) | 42.6
5 | CC(C)n1cnnc1CN(C)C(=O)c1ccc[nH]1 | -5.19
6 | Cc1ccc(=O)n(CC2(O)CCN(Cc3cnc(N(C)C)nc3)CC2)n1 | 14.7
7 | CC(C)c1nccn1C1CCCN(C(=O)C2=NN(C)C(=O)CC2)C1 (stereo not given) | 14.4
8 | CCS(=O)(=O)N1CCc2c(cnc(-c3cccnc3)c2C(=O)O)C1 | -1.26
9 | CC(C)n1ccnc1CN1CCCN(C(=O)c2cnc[nH]2)CC1 | 46.3
10 | CCOCc1cnc2n1CCN(C(=O)Cc1ccccn1)C2C (stereo not given) | 37.8
11 | O=c1ccc2c(n1Cc1cccnc1)CCN(CC1CCOC1)CC2 (stereo not given) | -5.63
12 | CCOCCCNC(=O)c1nn(CC)cc1Cl | 7.9
13 | COCCN1CCc2ncnc(NC3CC3)c2CC1 | -31.1
14 | CNc1cc2c(nn1)CCN(C(=O)c1cccc3c1OCO3)C2 | -13.3
15 | CC(C(=O)NCc1cn2cc(Br)ccc2n1)S(C)(=O)=O (stereo not given) | 40.6
16 | CCN(Cc1nc2c(cnn2C)c(=O)[nH]1)c1cc(C)cc(C)c1 | 64.7
17 | O=C(N[C@@H]1CN[C@@H]2CCCO[C@@H]21)c1cscn1 | 11.4
18 | Cn1cc(CN2CCC3(CCC(C(=O)NCC4CC4)C3)CC2)cn1 (stereo not given) | 20.1
19 | CN1CCC(N2CC[C@H](c3nc4ccc(C(F)(F)F)cc4[nH]3)C2)CC1 | 24.3
20 | COc1ccc2nnc(CCCC(=O)NCc3ccccc3)n2n1 | 44.4
21 | CNC(=O)N1CC[C@@H]2CN(Cc3ccccc3)S(=O)(=O)[C@@H]2CC1 | 23.1
22 | Cc1nc(CN2CCCC(Nc3ncnc4c3CCC4)C2)no1 (stereo not given) | 85.1

Row | Compound | INHIBITION [%]
23 | Cc1ccc(CN2CCc3c(COCC4CC4)nn(C)c3C2)s1 | 59.3
24 | O=C(c1cccs1)N1CCC2(C1)c1ccccc1S(=O)(=O)N2CC1CC1 (stereo not given) | 51.2
25 | COc1ccc(CNc2nc(C3CC3)no2)cc1OC | 25.6
26 | O=C(CCCn1cnnn1)N1CCC(c2ccncc2)CC1 | 31.4
27 | O=c1ccc(-c2cccs2)nn1CN1CCN(C2CCS(=O)(=O)C2)CC1 (stereo not given) | -4.52
28 | CC(N)Cc1ccccc1Sc1ccccc1 (stereo not given) | 24.7
29 | O=C(CCN1CCOCC1)Nc1cccc(CNCc2ccsc2)c1 | -1.79
30 | Cc1nn(C)cc1C(=O)N1CCCC(n2nnc3cc(F)ccc32)C1 (stereo not given) | -3.31
31 | CC(C)CC(Cc1cccc(Br)c1)C(=O)O (stereo not given) | 65.4
32 | N#Cc1ccccc1CN1CCC2(CC1)CC(c1ccccc1)C(=O)N2 (stereo not given) | 62.8
33 | CC(C)c1noc(CCC(=O)NC2CCS(=O)(=O)C2)n1 (stereo not given) | -12.2
34 | Cc1ccccc1-c1cc(C(=O)N2CCCC(n3ccnc3C)C2)[nH]n1 (stereo not given) | 66.7
35 | Cc1cc(C)n(-c2ccc(N3CCCSCC3)nc2)n1 | 25.8
36 | Cc1ccsc1CN(Cc1cccnc1)C1CC(C)(C)NC(C)(C)C1 | 33.7
37 | CCc1cc(O)nc(C2CCCN(Cc3ccncc3)C2)n1 (stereo not given) | 47.1
38 | CN(CC1CCCCO1)C(=O)c1ccnc(OC2CCC2)c1 (stereo not given) | 9.48
39 | Cn1cnc(NC(=O)C2CC(=O)N(c3cccc(F)c3)C2)n1 (stereo not given) | 6.448
40 | CCC(C)N(Cc1ccsc1)C(=O)c1ccc(CO)cc1 (stereo not given) | 2.7
41 | CC(C)OCc1ccc(CNC(=O)NC2(CO)CCCC2)cc1 | 46.1
42 | CC(C)c1nn(C)c(N(C)C)c1CNCc1cccnc1 | -3.48
43 | COCC1CN(C(=O)Cc2cccs2)Cc2nnn(C)c21 (stereo not given) | 26.3
44 | COc1cccc(C(=O)NC(C)CCN2CCOCC2)c1F (stereo not given) | 34.1

Row | Compound | INHIBITION [%]
45 | OC1(c2ccccc2F)CCN(Cc2ccccc2N2CCCC2)CC1 | 46.2
46 | Cc1cc(C(=O)N2CCCC3(CNC(=O)O3)C2)c2c(C)nn(C)c2n1 (stereo not given) | 54.1
47 | Cc1ccc(S(=O)(=O)N2CCN(CCCn3ccnc3)CC2)cc1 | 81
48 | Cn1nnc2cc(C(=O)N3CCC(Nc4cccnn4)CC3)ccc21 | 10
49 | CC(C(=O)N1CCCN(c2ncccc2C#N)CC1)n1cncn1 (stereo not given) | 11.4
50 | CC1(C)CC(N(Cc2cccnc2)Cc2cccc(F)c2)CC(C)(C)N1 | 75.3
51 | O=S(=O)(c1ccc(F)cc1)N1CCCCC1c1cc[nH]n1 (stereo not given) | 13
52 | CSc1ncn(-c2nc(N(C)C)nc(N(C)C)n2)n1 | 21.2
53 | c1nc(CCC2CCCCN2)cc(N2CCCC2)n1 (stereo not given) | 32.8
54 | CCN1CCCC(O)(CN(C)Cc2c(C)nn(C)c2C)C1 (stereo not given) | 42.4
55 | CCN(C)C1COC2(CCN(C(=O)c3cccc(Cl)c3)CC2)C1 (stereo not given) | 0.112
56 | O=C(Cc1ccc(F)c(Br)c1)NC1CCN(CC(F)F)CC1 | -60.4
57 | CS(=O)(=O)NC[C@H]1Cn2c(-c3ccc(Cl)cc3)cnc2CO1 | 5.58
58 | COCCCNC(=O)Cc1cc(-c2ccccc2)on1 | -34.3
59 | c1ccc(-n2ncc(CN3CCCC3Cn3cccn3)n2)cc1 (stereo not given) | -0.75
60 | Cc1cnc(C(=O)N2CCOCC2C)cn1 (stereo not given) | 33.7
61 | NC1CCN(C(=O)c2c(F)cccc2Br)CC1 | 28.7
62 | N#CCCCOc1cccnc1NC(=O)CC1CCCCC1 | 20.9
63 | CC(C)NC(=O)[C@@H]1CC[C@@H]2[C@@H](CCN2Cc2cn(C)c3ccccc23)O1 | 65.1
64 | CN1CC=C(c2noc(CCC(=O)N3CCCC3)n2)CC1 | 41.6
65 | Cn1cc(CN2C[C@@H]3OCCN(c4ncccn4)[C@@H]3C2)cn1 | 83.5
